The source of these data is PubChem BioAssay (NCATS).

Values without a mark were called inactive. Results filed as inconclusive are left out. Active and inactive are the calls of the source. Unless noted, the call rests on the fitted dose curve; in most records, active means well fitted curve in either direction with a large enough effect (not every such curve was filed as active); inconclusive means small, poorly fitted or top-dose-only effect, or another doubt; inactive means flat fitted curve, though single readings scatter. A value given as a limit tells only on which side of the number the result lay.

Experiment [1] has as its target Cytochrome P450 1A2 (Homo sapiens) (UniProt P05177). The experiment can be described thus: p450-cyp1a2 (AID 410; calls by dose curve; further: potency means the concentration at half of the fitted maximal effect;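 on activity change, negative = inhibition: -100% = full effect of reference inhibitor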). Put shortly: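 O-Demethylation of luciferin 6' methyl ether by human CYP1A2 is monitored as luciferase luminescence. Substrate sits at Km (100uM); enzyme is 20nM. Values are scaled to 57 uM furafylline as maximal inhibition.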
A short description of experiment [2]: Cell Viability - Jurkat (AID 426;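 active means dose-dependent loss of cell ATP signal giving a full or clear fitted curve, ranked by lower potency value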; further: potency means the concentration at half of the fitted maximal effect). The settings on record: qHTS. Put shortly:
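Cells of the human T-cell leukemia line Jurkat (E6-1) are seeded at 5000 per well, treated with compound across a concentration range for 40 hours at 37 °C, then lysed with CellTiter-Glo; luminescence reports ATP.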
In general terms: Quantitative high-throughput screening tests each substance at several concentrations.

Experiment [3] can be described thus: Cell Viability - Hek293 (AID 427;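 active means compounds whose dose-response curve shows a full or clear partial loss of cell viability, called from curve shape rather than a numeric limit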;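 further: potency means the concentration at half of the fitted maximal effect; cells exposed to compound for 40 hours at 37 °C before reading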). As to conditions: qHTS. Put shortly: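 AC50 values derive from Hill-modelled concentration-response of ATP-based luminescence, normalized between DMSO-only and 100 uM tamoxifen controls. Cells were exposed in complete culture medium for 40 hr at 37 °C before detection.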
Experiment [4] can be described thus: Cell Viability - HepG2 (AID 433; calls by dose curve;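 further: potency means the concentration at half of the fitted maximal effect; potency for ATP loss meaning cytotoxicity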). The settings on record: qHTS. Put shortly: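 HepG2 cells, 1500 per well, treated 40 hr at 37 °C in complete medium; viability from intracellular ATP by CellTiter-Glo luminescence. Normalized to DMSO and 100 uM tamoxifen; AC50 from Hill fit of qHTS concentration-response.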
Experiment [5] can be described thus: Cell Viability - MRC5 (AID 434; calls by dose curve;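 further: potency means the concentration at half of the fitted maximal effect; potency reflects cytotoxicity seen as loss of intracellular ATP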). As to conditions: MRC5 lung fibroblast viability, qHTS. In a few lines: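 AC50 values come from Hill-equation fits of intracellular ATP loss, measured by CellTiter-Glo luminescence. Normal lung fibroblasts (MRC5) had 40 hr compound treatment at 37 C, normalized between DMSO and 100 uM tamoxifen.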
Experiment [6] is described as follows: Cell Viability - SK-N-SH (AID 435; calls by dose curve;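 further: potency means the concentration at half of the fitted maximal effect; compound exposure lasted 40 h at 37 °C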). As to conditions: SK-N-SH neuroblastoma cell viability qHTS. In a few lines:
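SK-N-SH neuroblastoma cells (1500/well) treated 40 h at 37 °C in complete medium; viability read as cellular ATP by CellTiter-Glo luminescence. Normalized to DMSO and 100 uM tamoxifen; AC50 from Hill fits of qHTS concentration-response.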

Experiment [7] can be described thus: Stat Signaling Pathway (AID 446).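 Further: ME-180 cervical cancer cells given 40 pM IL-6 alongside compound; SIE-controlled beta-lactamase reporter measured as 460/530 nm FRET emission ratio; on the % scale 0 is the no-effect control and ±100 the full control effect.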 As to conditions: ME-180 SIE beta-lactamase reporter, IL-6 stimulated, 5 h; at 17.2 µM (top of the series). In a few lines: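 Overnight-plated ME-180 cells bearing a STAT Inducible Element beta-lactamase reporter; 5 h co-exposure to compound and 40 pM IL-6; values normalized to 300 pM IL-6 and 125 nM JAK inhibitor controls.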

Experiment [8] addresses Glucocorticoid receptor (Homo sapiens) (UniProt P04150). Kind of experiment: GR-GFP Redistribution (AID 450;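 active means compounds whose dose series gives a full or clear partial fitted curve of increased nuclear translocation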; further: potency means the concentration at half of the fitted maximal effect). The settings on record: U2OS GR-GFP nuclear translocation, laser cytometry, 2 h.
The target of experiment [9] is Mitogen-activated protein kinase 10 (Mus musculus) (UniProt Q61831). The experiment can be described thus: JNK3 AlphaScreen Assay (AID 530).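 Further: kinase came from lysate of stimulated human HepG2 cells; signal reports phosphorylation of biotinylated GST-cJun 1-79 at Ser73 with 10 µM ATP; on the % scale 0 is the no-effect control and ±100 the full control effect.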 Put shortly: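 qHTS titrations with 15 min compound pre-incubation before adding ATP (10 uM final). Read-out: AlphaScreen of Ser73-phosphorylated biotin-GST-cJun using HepG2 lysate JNK3 activated by IL-1β and TNFα.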
A general note: In Alpha technology, singlet oxygen from a donor bead excites a nearby acceptor bead.

A short description of experiment [10]: Cell Viability - N2a (AID 540; active means well fitted curve in the direction sought with a large enough effect; an effect the other way counts as inactive or inconclusive; further: nearly all actives have a fitted effect of over 45% in size; further: potency means the concentration at half of the fitted maximal effect;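 on activity change, negative = cytotoxicity: plate controls were DMSO alone for no effect and tamoxifen control for full effect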). The settings on record: N2a mouse neuroblastoma cell viability; activity change, negative = cytotoxicity: at 92.2 µM (top of the series). Put shortly: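 Cytotoxicity was scored as loss of cellular ATP in N2a cells, a mouse neuroblastoma line. Compounds are applied in a qHTS concentration series for 40 hr at 37 °C.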
A short description of experiment [11]: Cell Viability - NIH 3T3 (AID 541; active means well fitted curve in the direction sought with a large enough effect; an effect the other way counts as inactive or inconclusive; further: nearly all actives have a fitted effect of over 25% in size; further: potency means the concentration at half of the fitted maximal effect;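 on activity change, negative = cytotoxicity: plate controls were DMSO alone for no effect and tamoxifen positive control for full effect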). The settings on record: NIH 3T3 cell viability, qHTS; activity change, negative = cytotoxicity: at 92.2 µM (top of the series). In a few lines:
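Cells seeded at 1000/well, rested 5 hr at 37 °C, then dosed and incubated 40 hr at 37 °C. CellTiter-Glo added, 20 min room temperature, luminescence read. AC50 by Hill fit.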

The nature of experiment [12]: Cell Viability - HUV-EC-C (AID 542; active means well fitted curve in the direction sought with a large enough effect; an effect the other way counts as inactive or inconclusive; further: nearly all actives have a fitted effect of over 35% in size; further: potency means the concentration at half of the fitted maximal effect). Put shortly:
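Cells were seeded at 1000 per well and incubated 5 hr at 37 °C before compound addition. After 40 hr at 37 °C, CellTiter-Glo reagent was added for 20 min and luminescence read. AC50 values came from Hill-equation modelling.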

Experiment [13] in a line: Cell Viability - H-4-II-E (AID 543; active means well fitted curve in the direction sought with a large enough effect; an effect the other way counts as inactive or inconclusive; further: potency means the concentration at half of the fitted maximal effect; nearly all actives have a fitted effect of over 35% in size). Put shortly: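 Cells seeded at 1500 per well and rested 5 hr; compounds added; 40 hr incubation at 37 °C; CellTiter-Glo added, 20 min at room temperature; luminescence read. Hill-equation fits gave AC50.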
The nature of experiment [14]: Cell Viability - Renal Proximal Tubule (AID 545; active means well fitted curve in the direction sought with a large enough effect; an effect the other way counts as inactive or inconclusive;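 further: 0% = DMSO only and -100% = 100 µM tamoxifen; nearly all actives have a fitted effect of over 40% in size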). The settings on record: renal proximal tubule cells viability, primary cells of rat origin; activity change, negative = cytotoxicity: at 91.7 µM (top of the series). In a few lines: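 Rat renal proximal tubule primary cells, 1000/well, exposed to compounds for 40 hr at 37 °C in complete medium; cellular ATP read by CellTiter-Glo luminescence. AC50 from concentration-response fitted with standard Hill equation.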

Experiment [15] can be described thus: AP1 Signaling Pathway (AID 357).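 Further: ME-180 reporter cells stimulated with EGF at its EC50 level; on the % scale 0 is the no-effect control and ±100 the full control effect.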 As to conditions: ME-180 (cervical carcinoma) AP-1-bla reporter, EGF-induced, beta-lactamase ratio, 5 h; at 17.2 µM (top of the series). Put shortly: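 First, ME-180 AP-1-bla cells were cultured overnight at 37 °C in low-serum Opti-MEM. Next, titrated compounds with EC50 EGF were incubated 5 hours. Finally, CCF4 was added for 2.5 hours and the 460/530 nm ratio recorded.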

Experiment [16] can be described thus: NFAT Signaling Pathway (AID 444).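 Further: carbachol stimulus at about its EC50 of 1 µM final; on the % scale 0 is the no-effect control and ±100 the full control effect.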 The settings on record: Jurkat NFAT-bla M1, carbachol, beta-lactamase ratio, 5 h; at 17.2 µM (top of the series). Put shortly: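 Read-out: CCF4 FRET ratio (460 nm/530 nm) after 1 h RT dye loading, used for %activity and AC50 from titration series. Cells: Jurkat NFAT-β-lactamase/M1 line, treated with compound plus 1 uM carbachol for 5 h, 37 °C.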

The target of experiment [17] is Glucocorticoid receptor (Homo sapiens) (UniProt P04150). Kind of experiment: GR-EFC Redistribution (AID 451; calls by dose curve; further: potency means the concentration at half of the fitted maximal effect). The settings on record: CHO-K1 GR-EFC translocation, beta-gal luminescence, 2 h. In a few lines:
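Translocation of GR-ED fusion to nuclear EA restores b-gal, read by luminescence after 1 h room-temperature detection. Engineered CHO-K1 biosensor cells, 1,000/well, exposed 2 h at 37 C to titrations up to 46 uM final.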

Experiment [18] can be described thus: Cell Viability - BJ (AID 421; calls by dose curve;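 further: potency means the concentration at half of the fitted maximal effect; cells exposed to compound for 40 hours at 37 °C before readout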). The settings on record: BJ fibroblast viability, qHTS. Put shortly: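 Quantitative HTS: ATP depletion in BJ cells after 40 hr compound exposure in complete culture medium, detected with CellTiter-Glo; AC50 from standard Hill fits.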
A short description of experiment [19]: Cell Viability - SH-SY5Y (AID 544; active means well fitted curve in the direction sought with a large enough effect; an effect the other way counts as inactive or inconclusive; further: potency means the concentration at half of the fitted maximal effect; nearly all actives have a fitted effect of over 55% in size). The settings on record: SH-SY5Y neuroblastoma cell viability; viability change, negative = cytotoxic: at 92.2 µM (top of the series). In a few lines:
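Cells were plated at 1500 per well and allowed 5 hr at 37 °C. Compounds were added across a concentration range and incubated 40 hr at 37 °C. CellTiter-Glo was added for 20 min at room temperature before luminescence reading.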

Chain of Glucocorticoid receptor (Homo sapiens) (P04150 whole entry, looked up, the tested form may be a part): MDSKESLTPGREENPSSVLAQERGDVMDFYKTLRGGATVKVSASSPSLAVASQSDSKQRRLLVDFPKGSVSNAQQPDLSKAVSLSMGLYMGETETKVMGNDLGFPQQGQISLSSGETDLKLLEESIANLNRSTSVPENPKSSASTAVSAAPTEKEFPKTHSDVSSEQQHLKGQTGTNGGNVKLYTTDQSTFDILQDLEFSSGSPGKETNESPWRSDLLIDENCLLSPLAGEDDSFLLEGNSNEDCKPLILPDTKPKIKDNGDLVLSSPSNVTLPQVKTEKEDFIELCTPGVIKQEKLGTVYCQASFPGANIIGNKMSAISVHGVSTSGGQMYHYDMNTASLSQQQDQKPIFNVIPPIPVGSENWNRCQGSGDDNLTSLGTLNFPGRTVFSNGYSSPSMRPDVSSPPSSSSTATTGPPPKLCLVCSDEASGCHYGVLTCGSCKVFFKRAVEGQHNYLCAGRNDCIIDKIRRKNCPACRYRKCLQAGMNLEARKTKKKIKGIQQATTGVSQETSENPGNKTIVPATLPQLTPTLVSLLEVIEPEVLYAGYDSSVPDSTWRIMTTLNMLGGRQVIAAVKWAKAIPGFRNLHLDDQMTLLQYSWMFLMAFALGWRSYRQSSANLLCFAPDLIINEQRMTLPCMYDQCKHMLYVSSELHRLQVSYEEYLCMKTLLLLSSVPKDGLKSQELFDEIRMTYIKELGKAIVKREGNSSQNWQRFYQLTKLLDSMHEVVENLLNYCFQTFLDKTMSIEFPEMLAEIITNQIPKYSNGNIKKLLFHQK
Chain of Cytochrome P450 1A2 (Homo sapiens) (P05177 whole entry, looked up): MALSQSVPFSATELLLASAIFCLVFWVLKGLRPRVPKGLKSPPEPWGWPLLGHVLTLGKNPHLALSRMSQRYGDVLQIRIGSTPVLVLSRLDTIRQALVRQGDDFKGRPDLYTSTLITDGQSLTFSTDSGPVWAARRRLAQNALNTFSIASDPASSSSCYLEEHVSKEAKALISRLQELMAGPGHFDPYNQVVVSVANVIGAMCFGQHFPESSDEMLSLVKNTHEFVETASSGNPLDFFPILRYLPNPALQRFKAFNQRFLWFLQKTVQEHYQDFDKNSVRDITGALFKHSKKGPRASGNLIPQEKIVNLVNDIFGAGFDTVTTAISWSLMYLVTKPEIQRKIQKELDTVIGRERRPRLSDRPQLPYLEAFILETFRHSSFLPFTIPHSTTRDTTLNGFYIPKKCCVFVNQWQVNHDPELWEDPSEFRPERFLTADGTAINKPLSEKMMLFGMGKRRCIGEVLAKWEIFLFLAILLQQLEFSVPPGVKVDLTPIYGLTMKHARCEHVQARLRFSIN

As to `NC(=NCCCCCCN=C(N)/N=C(\N)Nc1ccc(Cl)cc1)/N=C(\N)Nc1ccc(Cl)cc1`, the Potency in [1] is 15.8 µM (active); in experiment [2] it was 42.1 µM (active); in experiment [3], 45.6 µM (active); in experiment [4], 39.6 µM (active); in experiment [5] it was 50 µM (active); in [6], 46.5 µM (active). The Potency in experiment [8] is > 20.6 µM; in experiment [10], 31.6 µM (active); in experiment [11], 31.6 µM (active); in [12], 39.8 µM (active); in experiment [13], 31.6 µM (active). The activity, negative = inhibition in experiment [7] was -5.46%. Moreover, the result in experiment [9] was inactive. Further, the activity change, negative = cytotoxicity in experiment [14] was -102% (active).

Consider `O=C1c2ccccc2C(=O)C1c1ccccc1`, for which the results for the activity change, negative = inhibition in experiment [15] and in [16] were -0.252% and -11.7%, respectively. In addition, the activity, negative = inhibition in experiment [7] was 3.06%. Moreover, the Potency in experiment [8] is > 20.6 µM. For the same molecule, in [9], the result was inactive.

For the molecule `Cc1cccc(C)c1NC(=O)CN1CCN(CCCC(c2ccc(F)cc2)c2ccc(F)cc2)CC1`, the values for the activity change, negative = inhibition in [15] and in experiment [16] were 4.39% and 5.94%, respectively. The activity, negative = inhibition in experiment [7] was -20%. In addition, the molecule was classed as inactive in experiment [9].

For the molecule `C[C@@H]1CN(CCCn2c3ccccc3c3ccccc32)C[C@H](C)N1`, the Potency in [1] was 0.794 µM (active). Besides, the molecule was classed as inactive in experiment [9].

As to `CCn1cc(C(=O)O)c(=O)c2cnc(N3CCCC3)nc21`, the activity change, negative = inhibition was 5.94% in experiment [15] and 5.83% in experiment [16]. Besides, the activity, negative = inhibition in experiment [7] is 2.28%. Further, the Potency in experiment [8] was > 20.6 µM. In [9], the call was inactive.

As for `CC(=O)O[C@H]1C[C@@H]2CC[C@@H]3[C@H](CC[C@@]4(C)[C@H]3C[C@H]([N+]3(C)CCCCC3)[C@@H]4OC(C)=O)[C@@]2(C)C[C@@H]1[N+]1(C)CCCCC1`, the activity change, negative = inhibition in experiment [15] is 10.4%. In addition, in [7], the activity, negative = inhibition is 10.1%. For the same molecule, in [8], the Potency was > 20.6 µM.

Turning to `CNCC[C@@H](Oc1ccccc1C)c1ccccc1`, the Potency in experiment [1] is 15.8 µM (active); in experiment [17] it was > 46 µM. For the same molecule, in experiment [9], the molecule was classed as inactive.

With `CC[N+](CC)(CCNC(=O)C(=O)NCC[N+](CC)(CC)Cc1ccccc1Cl)Cc1ccccc1Cl`, in experiment [1], the Potency entry was “inactive”. Moreover, the outcome in experiment [9] was inactive.

Regarding `COC1=CC(=O)C[C@@H](C)[C@]12Oc1c(Cl)c(OC)cc(OC)c1C2=O`, the Potency was > 92 µM in [18]; > 92 µM in experiment [3]; > 92 µM in [4]; > 92 µM in experiment [5]; 25.1 µM (active) in experiment [13]; 25.1 µM (active) in experiment [19]. The result in [9] was inactive. The Potency result in experiment [10], in experiment [11] and in experiment [12] was “inactive” each time.

For the molecule `c1ccc(-c2ccc(C(c3ccccc3)n3ccnc3)cc2)cc1` (centres undefined), the activity, negative = inhibition in [7] is -24.4%. Further, the Potency in experiment [8] is > 20.6 µM.

As for `CN(C)/N=N/c1nc[nH]c1C(N)=O`, the Potency in experiment [18] is > 92 µM; in [3], > 92 µM; in experiment [4], > 92 µM; in experiment [5] it was > 92 µM; in experiment [6] it was > 92 µM; in [13] it was 25.1 µM (active). Besides, the molecule was classed as inactive in experiment [9]. Moreover, the Potency entry in [10] and in [12] was “inactive” each time. The activity change, negative = cytotoxicity in experiment [14] is -19.1%.

`CC(=O)c1ccc2c(c1)N(CCCN1CCC(CCO)CC1)c1ccccc1S2`: the activity change, negative = inhibition in [15] was 4.33%. Moreover, in [7], the activity, negative = inhibition was 9.61%. Further, in [8], the Potency is > 20.6 µM. Moreover, the call in [9] was inactive.
